About 1,900 (2.5%) of roughly 76,000 compounds were called active. Roughly 5% stayed inconclusive and do not appear here. The sample holds actives, similar compounds and a random draw of the others, so the mix is not that of the screen. Calls follow the shape of the dose curve; as a rule, active = well fitted inhibition curve with a large enough effect; inconclusive = small, poorly fitted or top-dose-only effect; inactive = flat fitted curve, though single readings scatter.
These compounds were tested against Luciferin 4-monooxygenase (Photinus pyralis) (UniProt P08659) (assay: Firefly luciferase inhibition profiling of diverse chemical library using quantitative high-throughput screening). Settings: purified P. pyralis luciferase, luminescence, biochemical; series mostly up to 115 µM; activity change, negative = inhibition: at the top concentration.
Excerpt: Firefly (Photinus pyralis) luciferase is one of the most commonly used transcriptional reporters for a number of reasons. It is considered one of the more dynamically responsive reporters - that is, responsive to changes in reporter transcription - as it requires no post-translational modifications and is enzymatically active directly after protein synthesis (Wood, 1998). Additionally, the half-life of the luciferase protein is short relative to other reporter-gene products (Wood, 1995). Whereas reporters with long half-lives potentially allow for increased signal due to accumulation of reporter-gene product, once accumulated in the cell, dynamic changes in reporter-gene expression may be difficult to detect(Fan and Wood, 2007; Almond et al., 2004). It has been shown that wild-type P. pyralis luciferase has a half-life of approximately four hours in mammalian cells (Thompson et al., 1991). Firefly luciferase reporter-gene assays are also generally considered one of the most sensitive assay types (Wood, 1995; Wood, 1998). Although light produced in a bioluminescence reaction is of lower intensity than that produced during fluorescence emission, this is offset by little to no background light inherent to luminescent assays. Thus the luciferase reporter can be expressed at much lower levels than fluorescent proteins while still providing robust signal. However, it was initially observed, in 1991, by Thompson et al., that compounds that resemble the substrates of firefly luciferase (FLuc) can act as competitive inhibitors of the enzyme, and that these compounds, upon interaction with luciferase in the cell, can actually stabilize the protein and increase its half-life. Accumulated intracellular FLuc protein can be measured as an increase in luminescence signal, upon addition of detection reagents (which contain high concentrations of FLuc substrates) commonly used in high-throughput screening. In cell-based reporter gene assays that use FLuc as the reporter gene to quantitate the potential influence of a given compound against the target biology, this apparent increase in luminescence can mistakenly be interpreted as identification of a compound that is active against the target of interest. FLuc inhibitory compounds that stabilize the FLuc protein will give an identical read-out, making it difficult to distinguish compounds that are active against the target from those active against FLuc. In summary, the results generated here constitutes a valuable resource for the scientific community and provides insight on identifying compounds with inhibitory activity for the commonly-used reporter, firefly luciferase. References: -Almond, B., Zdanovsky, A., Zdanovskaia, M., Ma, D., Stecha, P., Paguio, A., Garvin, D., and Wood, K. (2004). Introducing the Rapid Response Reporter Vectors. Promega Notes 87, 18-22. -Fan, F., and Wood, K.V. (2007). Bioluminescent assays for high-throughput screening. Assay Drug Dev Technol 5, 127-136. -Thompson, J.F., Hayes, L.S., and Lloyd, D.B. (1991). Modulation of firefly luciferase stability and impact on studies of gene regulation. Gene 103, 171-177. -Wood, K.V. (1998). The chemistry of bioluminescent reporter assays. Promega Notes 65, 14-20. -Wood, K.V. (1995). Marker proteins for gene expression. Curr Opin Biotechnol 6, 50-58.
Reagents: 50mM Tris acetate, pH 7.5; 10mM Mg acetate; 10uM D-luciferin (Sigma #L9504); 10uM ATP; 0.01% Tween-20; 0.05% BSA; 10nM P. pyralis luciferase (Sigma #L9506) Control compounds used were two known firefly luciferase inhibitors (compounds (2) and (5) in Auld et al., 2010), and DMSO. Assay Summary: Three microliters containing firefly luciferase substrates in buffer (final concentrations: 50mM Tris acetate, pH 7.5, 10mM Mg acetate, 0.01% Tween-20, 0.05% BSA, 10uM D-luciferin, and 10uM ATP) are dispensed into each well of a Greiner white, solid-bottom 1536-well format plate using a flying reagent dispenser (FRD). […]
% is scaled to controls: 0 for no effect and ±100 for the full control effect.
Also: nearly all actives have a fitted effect of over 65% in size.

Luciferin 4-monooxygenase (Photinus pyralis), sequence (P08659 whole entry, looked up): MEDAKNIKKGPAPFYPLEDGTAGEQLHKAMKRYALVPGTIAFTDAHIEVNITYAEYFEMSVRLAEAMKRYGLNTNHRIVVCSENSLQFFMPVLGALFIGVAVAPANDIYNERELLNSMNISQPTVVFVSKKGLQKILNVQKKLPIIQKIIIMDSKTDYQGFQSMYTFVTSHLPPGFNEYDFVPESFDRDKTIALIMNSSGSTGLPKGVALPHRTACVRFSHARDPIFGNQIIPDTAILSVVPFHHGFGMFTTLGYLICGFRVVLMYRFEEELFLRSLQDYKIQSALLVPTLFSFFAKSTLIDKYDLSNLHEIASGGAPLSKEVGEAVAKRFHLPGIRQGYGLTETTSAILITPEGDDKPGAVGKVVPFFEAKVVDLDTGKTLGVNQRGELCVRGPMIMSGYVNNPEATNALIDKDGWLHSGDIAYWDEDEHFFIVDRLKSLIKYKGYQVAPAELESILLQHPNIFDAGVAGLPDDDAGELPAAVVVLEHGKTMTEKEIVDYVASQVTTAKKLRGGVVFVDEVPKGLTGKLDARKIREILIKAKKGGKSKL

Activity change, negative = inhibition, inactive:
Cc1ccccc1CN1CCOc2cc([S+](=O)([O-])N(C)C)ccc2C1 -3.29% [at 172 µM]
COc1ccc(-c2ccc3ncc(Nc4ccc(C(F)(F)F)cc4)n3n2)cn1 4.32% [at 172 µM]
COc1ccc(-c2cc(N3CCC(NC(=O)c4cccc(C)c4)CC3)n[nH]2)cc1 4.47%
COCCNC(=O)[C@@H]1C[C@H](Oc2cccnc2)CN1C(=O)c1ccc(OC)nc1OC -9.84%
COc1ccc(CC(=O)NC[C@@H]2C=C(C)[C@H](Cc3nc4ccncc4[nH]3)C[C@H]2C(C)C)cc1 4.96%
COCCNC(=O)CCc1c(C)nn(-c2ccccc2)c1Oc1ccccc1F -0.838%
O=C(c1ccccc1C1CCNC1)N1CCC(Nc2ncccn2)CC1 (stereo not given) 3.36%
Cn1ccc(Nc2cc3c(cn2)CN(CCc2ccccc2)CCN3)n1 3.4% [at 172 µM]
COc1ccc(C2Cn3nnc(C(=O)N4CCN(C(=O)c5ccc(C)cc5C)CC4)c3CO2)cc1 (stereo not given) -19.6%
CCn1nccc1C(=O)N1CCCC1c1cc(C)no1 (stereo not given) -9.45%
CN(C)C(C(=O)N1CCC(OCc2cccnc2)CC1)c1cccc(F)c1 (stereo not given) 0.25%
O=C(Nc1cccnc1)O[C@H]1COCCN(c2nc3ccccc3s2)C1 -17.1% [at 172 µM]
O=C(c1ccc2nc(-c3ccc(F)cc3)cn2c1)N1CCSCC1 -29.8%
COc1ccc(-c2noc([C@@H]3CCCN3C(=O)CCCc3ccccc3)n2)cc1OC -2.67%
c1cc(-c2nc3ccncc3[nH]2)ccn1 -13.8% [at 230 µM]
CSc1ccc(CNC(=O)c2noc(-c3ccc(C)cc3)n2)cc1 -8.08%
O=C(Nc1cccc(Cl)c1)C1CCCN(c2nc3ncccc3o2)C1 (stereo not given) 3.77%
COc1cccc(C(=O)N2CCC(C(NC(=O)c3ccccc3C)C(=O)NCC(C)C)CC2)c1 (stereo not given) -5.87%
O=C([C@@H]1C[C@H](Oc2ccccc2)CN1C(=O)CN1CCCCCC1)N1CCCC1 -13.3%
COc1ncccc1-c1cc(-c2cn[nH]c2)c2cncn2c1 10% [at 230 µM]
Cc1cccc(C(=O)N2C[C@@H](F)C[C@H]2C(=O)N2CCCCC2)c1 39.2%
CC(=O)Nc1cccc(-c2nnc3n2CCCC3)c1 3.08%
CC(C)COc1cc(=O)n2c(c1C(=O)NCCCN1CCOCC1)CCCCC2 -4.23%
CCC(C)NC(=O)Cc1csc2nc(C)c(-c3cc(C)n(-c4ccc(C(C)C)cc4)n3)c(=O)n12 (stereo not given) -9.06%
COc1ccc(C(=O)NCC(=O)N2CCCCCCNC(=O)CC2c2ccccc2)cn1 (stereo not given) -9.05%
C[C@@H](NC(=O)C1=C[C@@H](NC(=O)CC2(CC(=O)O)CCCC2)[C@@H](O)[C@H](O)C1)C(N)=O 0.91% [at 172 µM]
O=C(NCc1c[nH]c2ncccc12)c1ccccn1 -11% [at 172 µM]
O=C(NCC1CN(Cc2ccccc2)CC12CN(c1ccccc1)C2)Nc1ccccc1 (stereo not given) 2.68% [at 172 µM]
N#Cc1cc2c(nc1N1CCN(C3CCCC3)C(CCO)C1)CCCC2 (stereo not given) 3.08%
CN1C(=O)CO[C@H]2CN(C(=O)c3ccccc3)C[C@H]21 0.13% [at 230 µM]
Cc1cccn2c(CC(=O)NCC3CCN(c4cnn(C)c(=O)c4)C3)cnc12 (stereo not given) 10.5%
COc1ccccc1C(=O)NCc1ccnc2[nH]ccc12 -9.82% [at 172 µM]
Cc1ccc(CNC(=O)N2CCN(C(=O)N3CC4CC(C3)[C@H]3CCCC(=O)N3C4)CC2)cc1 (stereo not given in full) 0%
CN(C)c1ccc(C(=O)N2CCN(C(=O)c3nnn4c3COC(c3ccc(Cl)cc3)C4)CC2)cc1 (stereo not given) -8.23%
COCc1nc(-c2ccc(NC(=O)Cn3nc4c(cc3=O)CCCC4)cc2)n[nH]1 5.99%
O=C1CN(Cc2ccc(-c3ccccc3)cc2)CCN1c1cc(Cl)ncn1 -11.2%
CC(C)c1noc([C@H]2C[C@@H]3C(=O)NCCCCCCN(C(=O)Cc4cccnc4)[C@@H]3C2)n1 -15.9%
COc1cc(=O)n2c(c1C(=O)Nc1cc(C)ccc1C)CCCC2 -5.74%
Cc1nn(Cc2ccccc2)c(C)c1[C@@H]1C=C[C@@H](NC(=O)NC2CCCCC2)C1 12.5% [at 172 µM]
CC(C)NC(=O)N1Cc2[nH]cnc2C[C@H]1c1nc(-c2ccc(Cl)cc2)no1 -14.5% [at 172 µM]
O=C(Nc1cccc(F)c1)N1CCCC(CN2CCOCC2)CC1 (stereo not given) -4.29%
COc1ccc(CNC(=O)C[C@@H]2CCNC[C@@H]2Cc2cc(-c3ccc(C(C)(C)C)cc3)on2)cc1OC 0.217%
CCOC(=O)c1ccc(NC(=O)N2Cc3[nH]cnc3C[C@H]2c2nc(-c3ccc(Cl)cc3)no2)cc1 -15.6%
CN1C(=O)CC(C(=O)O)C12CCN(CCc1ccccn1)CC2 (stereo not given) -1.6%
Cc1cccc(C(=O)N2CCCC(C(=O)N3CCN(c4ccccn4)CC3)CCNC(=O)CC2)c1 (stereo not given) 7.1%
CCC(C(=O)Nc1ccc2c(c1)CN(Cc1cc(F)cc(F)c1)C(=O)CO2)c1ccccc1 (stereo not given) 1.72%
O=C(NCC1Cn2cccc2C(=O)N1Cc1ccccc1)c1ccc(F)cc1 (stereo not given) -1.37%
Cc1ccc(-c2ccc3nnc(CNC(=O)c4ccccn4)n3n2)cc1 0%
COc1cc(-c2noc(-c3nc(-c4ccc5c(c4)OCO5)no3)n2)cc(OC)c1OC 4.62%
COc1ccc(C(=O)NCc2nnc3ccc(-c4ccc(C)cc4)nn23)cc1F 4%
CN(C)c1ccc(NC(=O)COc2ccc(-c3nnc4n3CCCC4)cc2)cc1 1.38%
Cc1ccc(C(=O)N2CCN(C(=O)c3nnn4c3COC(c3ccccc3)C4)CC2)cc1 (stereo not given) -10.9%
CC(NC(=O)Cc1cccc(F)c1)C(=O)N1CCN(c2ccccn2)CC1 (stereo not given) -7.86%
COc1ccc(CCNC(=O)c2noc(-c3ccc(C)cc3)n2)cc1OC -16.8%
CCC1=C(C(=O)OC)C(c2ccc(C)cc2C)N2C(CC(=O)N3CCOCC3)=CSC2=N1 (stereo not given) -4.47%
Fc1ccc(Cc2nc3nccc(-c4ccco4)n3n2)cc1 -2.42%
CC(C)(C)c1ccnc(N[C@H]2CO[C@H]3[C@@H]2OC[C@@H]3NC(=O)CC2(CC(=O)O)CCCC2)n1 -12.5%
CC[C@H]1CN(C(=O)c2ccc(F)cc2)CC[C@H]1CC(=O)Nc1ccccc1 13.4% [at 172 µM]
COC(=O)c1cccc2nc([C@H]3CCN(Cc4ccccc4)C3)oc12 11% [at 172 µM]
CCCCCCOC(=O)C1=CN(C)S(=O)(=O)N=C1C -7.56%
O=C(NCc1ccccn1)C1CN(S(=O)(=O)c2cccs2)CC12CCCCC2 (stereo not given) -9.22%
Cc1nn(Cc2ccccc2)c(C)c1[C@@H]1C=C[C@@H](NC(=O)NC(C)C)C1 1.19% [at 172 µM]
Cn1cc(CC(=O)N2CCCc3ncc(C(N)=O)cc32)c2ccccc21 3.17% [at 172 µM]
O=C(O)[C@@H]1CN(C(=O)NC2CCCC2)C[C@H]1c1ccccn1 0%
Cc1ccc(CS(=O)(=O)N2CCC(C3CCNC3)CC2)cc1C (stereo not given) -6.1%
CN(C)C[C@@H]1CN(Cc2ccccn2)C[C@H]1NC(=O)c1ccc2cc[nH]c2c1 -1.46%
CN(C)c1cccc(Nc2cc3c(cn2)NCCN(Cc2ccccc2)C3)c1 6.72% [at 172 µM]
O=C1NC2(CCN(Cc3ccccc3)C2)OCc2ccccc21 (stereo not given) -7.17% [at 172 µM]
CSCc1ccc(C(=O)N[C@H]2[C@@H]3CCO[C@@H]3[C@@H]2C2CCCC2)o1 -9.79%
N#Cc1ccc(O[C@@H]2COCC[C@H]2NC(=O)CCCn2cccn2)cc1 0.744%
Cn1cccc1C(=O)N1CCCC(c2nc(-c3ccccc3)no2)CCNC(=O)CC1 (stereo not given) 2.73%
CN(CCNC(=O)CCc1cc2ccccc2[nH]c1=O)C1CCCCC1 -3.21%
O=C1NCCCCCCN(Cc2ccc3c(c2)CCO3)[C@H]2CCC[C@@H]12 -5.58%
COC(=O)c1ccccc1NC(=O)Cn1nc2n(c1=O)CCCCC2 -2.82%
c1ccc(CN2CCNc3cc(NCc4cccnc4)ncc3C2)cc1 13.2% [at 172 µM]
COc1ccc(C2Cn3nnc(C(=O)N4CCC(C(=O)NCC5CCCCC5)CC4)c3CO2)cc1 (stereo not given) 2.8%

Potency, active:
C[S+](=O)([O-])CCn1ncc2cc(OCc3cccc(-c4ccccc4)c3)ccc21 14.1 µM
CCC(CC)N1CCN(C(=O)c2ccc3c(c2)N(S(C)(=O)=O)CC3)CC1 35.5 µM
COc1ccc(CN2CCOc3nc(-c4cc(F)cc(OC)c4)ncc3C2=O)cc1 28.2 µM
CC(=O)NC1(C)CN(Cc2ccc(-c3ccc4c(ccn4C)c3)s2)C1 0.316 µM
COc1ccc(-c2ncc3c(n2)OCCN(Cc2ccccc2)C3=O)cn1 15.8 µM
Cc1nnn2c(C(=O)NC3CC3)cccc12 7.08 µM
Cc1ccc(-c2nc(C(=O)N(C)Cc3ccccc3)no2)cc1 10 µM
Cc1ccc(NC(=O)Nc2ccc(C)n(CC(=O)NCCN3CCCC3)c2=O)cc1 14.1 µM
CC(C)Cn1cncc1CNC(=O)c1ccc2nc(-c3ccc(F)cc3)cn2c1 35.5 µM
O=C(c1ccc(-c2ccc(N3CCCCC3)nc2)cc1)N1CCOCC1 35.5 µM
Cc1ccc(C(=O)Nc2ccc3c(N4CCCCC4)ncnc3c2)s1 22.4 µM
O=[N+]([O-])c1ccccc1CN1C[C@H](O)C[C@H]1c1nc(-c2ccc(F)cc2)no1 50.1 µM
Fc1ccccc1CN1CCNc2cc(Nc3cccnc3)ncc2C1 50.1 µM
CCOC(=O)C1CCN(C(=O)c2cccc3c2CCN3C(=O)Nc2ccccc2)CC1 5.62 µM
Clc1ccc2oc([C@H]3CCN(Cc4ccccc4)C3)nc2c1 20 µM
Cc1nn(-c2ccc(C(C)C)cc2)c(C)c1[C@@H]1C=C[C@@H](NC(=S)NCC(C)C)C1 7.08 µM
O=C(NC1CCN(c2cc(-c3ccc(F)cc3)[nH]n2)C1)c1cc2ccccc2[nH]1 (stereo not given) 6.31 µM
Cc1ccc(C(=O)Nc2ccc(C(O)[C@H]3COCC(=O)N3Cc3ccccc3F)cc2)cc1 (stereo not given in full) 28.2 µM
CN(C)CCN(C)c1ccc(-c2nc(-c3ccccc3F)no2)cn1 15.8 µM

— PubChem BioAssay AID1347043 (National Center for Advancing Translational Sciences (NCATS), 2019)
